Measured values taken from PubChem BioAssay (NCATS).
Results filed as inconclusive are left out. The source made the active and inactive calls. Calls follow the shape of the dose curve; as a rule, active = well fitted curve in the direction sought with a large enough effect; inconclusive = small, poorly fitted or top-dose-only effect, or another doubt; inactive = no such curve, though single readings can be large; an effect the other way counts as inactive or inconclusive. Starred links: 1 amine or outer side, 2 acyl side, 3 side chain; linkers in the order of their positions; H or OH if unused. Positions of bridges follow the written chain, without caps; N, C: chain ends. Non-standard residues stand in square brackets, D forms with d. Residues, ends and D or L forms follow the SMILES beside them. Chains are numbered I, II in the order given. Actinocin(9to1) = Cc1c2oc3c(C)ccc(C(=O)[*:1])c3nc-2c(C(=O)[*:2])c(N)c1=O; NMeV = CN[CH](C(=O)O)C(C)C; Sar = CNCC(=O)O

What was measured:
[1] = qHTS of pediatric cancer cell lines to identify multiple opportunities for drug repurposing: Primary screen for A673 cells (AID 1347092); also: potency is read from the fitted curve at half-maximal effect; nearly all actives have a fitted effect of over 45% in size
Summary of the method: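 48 h compound exposure, A673, 500-1,000 cells/well, 37 degrees C/5% CO2. MIPE: 11-point, 0.78 nM-46 µM; NPC: 8-point, 0.59 nM-46 µM (final). Readout CellTiter-Glo luminescence after 15 min RT.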

[2] = qHTS of pediatric cancer cell lines to identify multiple opportunities for drug repurposing: Primary screen for SK-N-MC cells (AID 1347093); also: potency is read from the fitted curve at half-maximal effect
Summary of the method: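 Metabolically active cells were quantified by ATP-dependent luminescence (CellTiter-Glo, 15 min at room temperature) following 48 h treatment. Cells had been plated at 500-1,000 per well and settled for 5 h beforehand.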

[3] = qHTS of pediatric cancer cell lines to identify multiple opportunities for drug repurposing: Primary screen for NB-EBc1 cells (AID 1347095); also: potency is read from the fitted curve at half-maximal effect
Summary of the method: (§1)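 Cells plated at 500-1,000/well in growth medium, compounds added after 5 h. MIPE tested at 11 points (from 0.78 nM), NPC at 8 points (from 0.59 nM). CellTiter-Glo luminescence after 48 h; concentration-response curves from primary screen.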

[4] = qHTS of pediatric cancer cell lines to identify multiple opportunities for drug repurposing: Primary screen for U-2 OS cells (AID 1347096); also: nearly all actives have a fitted effect of over 50% in size; also: potency is read from the fitted curve at half-maximal effect
Summary of the method: (§2)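 Cells (500-1,000/well) rested 5 h, then received compounds for 48 h; metabolically active cells were measured by CellTiter-Glo luminescence. Final concentrations spanned up to 46 µM (MIPE, 11-point) or 0.59 nM-46 µM (NPC, 8-point) in primary screens, 11-point in follow-ups.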

[5] = qHTS of pediatric cancer cell lines to identify multiple opportunities for drug repurposing: Primary screen for NB1643 cells (AID 1347099); also: potency is read from the fitted curve at half-maximal effect; nearly all actives have a fitted effect of over 50% in size
Summary of the method: as §1

[6] = qHTS of pediatric cancer cell lines to identify multiple opportunities for drug repurposing: Primary screen for BT-12 cells (AID 1347101); also: potency is read from the fitted curve at half-maximal effect; nearly all actives have a fitted effect of over 25% in size
Summary of the method: as §2

[7] = qHTS of pediatric cancer cell lines to identify multiple opportunities for drug repurposing: Primary screen for OHS-50 cells (AID 1347103); also: potency is read from the fitted curve at half-maximal effect; nearly all actives have a fitted effect of over 40% in size
Summary of the method: as §2

[8] = qHTS of pediatric cancer cell lines to identify multiple opportunities for drug repurposing: Primary screen for RD cells (AID 1347104); also: potency is read from the fitted curve at half-maximal effect; nearly all actives have a fitted effect of over 55% in size
Summary of the method: as §1

[9] = qHTS of pediatric cancer cell lines to identify multiple opportunities for drug repurposing: Primary screen for control Hh wild type fibroblast cells (AID 1347106);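 also: series mostly up to about 46 µM; a drop in luminescence marks cytotoxicity and a rise apparent proliferation; nearly all actives have a fitted effect of over 55% in size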
Summary of the method: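 Cells (500-1,000/well) in growth media were settled 5 h at 37 degrees C, then given compounds for 48 h. Viability was read as CellTiter-Glo luminescence. Primary runs used MIPE at 11 points (0.78 nM-46 µM) and NPC at 8 points (0.59 nM-46 µM); follow-ups used 11 points.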

[10] = qHTS of pediatric cancer cell lines to identify multiple opportunities for drug repurposing: Primary screen for Rh30 cells (AID 1347107); also: series mostly up to about 46 µM; nearly all actives have a fitted effect of over 75% in size
Summary of the method: as §2

[11] = qHTS of pediatric cancer cell lines to identify multiple opportunities for drug repurposing: Confirmatory screen for NB1643 cells (AID 1347109); also: nearly all actives have a fitted effect of over 45% in size; also: potency is read from the fitted curve at half-maximal effect
Summary of the method: as §2

[12] = qHTS of pediatric cancer cell lines to identify multiple opportunities for drug repurposing: Confirmatory screen for A673 cells (AID 1347110);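 also: potency is read from the fitted curve at half-maximal effect; cells exposed to compound for 48 h before the viability read; nearly all actives have a fitted effect of over 65% in size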
Summary of the method: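 Concentration-response curves came straight from titrations: 11 points (0.78 nM to 46 µM) for MIPE and several concentrations (0.59 nM to 46 µM) for NPC in primary, 11 points in follow-up. Readout: ATP luminescence at 48 h.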

[13] = qHTS of pediatric cancer cell lines to identify multiple opportunities for drug repurposing: Primary screen for BT-37 cells (AID 1347094); also: potency is read from the fitted curve at half-maximal effect
Summary of the method: as §1

[14] = qHTS of pediatric cancer cell lines to identify multiple opportunities for drug repurposing: Primary screen for SK-N-SH cells (AID 1347098); also: nearly all actives have a fitted effect of over 65% in size; also: potency is read from the fitted curve at half-maximal effect
Summary of the method: as §2

[15] = qHTS of pediatric cancer cell lines to identify multiple opportunities for drug repurposing: Primary screen for LAN-5 cells (AID 1347100); also: potency is read from the fitted curve at half-maximal effect
Summary of the method: as §2

[16] = qHTS of pediatric cancer cell lines to identify multiple opportunities for drug repurposing: Primary screen for Rh18 cells (AID 1347102); also: nearly all actives have a fitted effect of over 65% in size; also: potency is read from the fitted curve at half-maximal effect
Summary of the method: as §2

[17] = qHTS of pediatric cancer cell lines to identify multiple opportunities for drug repurposing: Primary screen for Saos-2 cells (AID 1347097); also: potency is read from the fitted curve at half-maximal effect; nearly all actives have a fitted effect of over 40% in size
Summary of the method: as §1

CCc1cc(C(C)=NOCc2ccc(C3CCCCC3)c(C(F)(F)F)c2)ccc1CN1CC(C(=O)O)C1
Potency [1]: 1.48 µM (active)
Potency [2]: 0.0372 µM (active)
Potency [3]: 20.9 µM (active)
Potency [4]: inactive
Potency [5]: 2.64 µM (active)
Potency [6]: 3.06 µM (active)
Potency [7]: 8.63 µM (active)
Potency [8]: 5.9 µM (active)
Potency [9]: inactive
Potency [10]: inactive
Potency [11]: 29.3 µM (active)
Potency [12]: 13.1 µM (active)

CCOC(=O)N1CCN([N+]([O-])=NOc2ccc([N+](=O)[O-])cc2C#N)CC1
Potency [2]: 10.5 µM (active)
Potency [13]: 7.69 µM (active)
Potency [3]: 5.26 µM (active)
Potency [14]: inactive
Potency [5]: 3.72 µM (active)
Potency [15]: 4.18 µM (active)
Potency [6]: 3.06 µM (active)
Potency [7]: 3.43 µM (active)
Potency [8]: 4.69 µM (active)
Potency [10]: inactive
Potency [12]: 2.61 µM (active)

N#CC(=Cc1ccc(O)c(O)c1)C(=O)NCc1ccccc1
Potency [2]: 14.8 µM (active)
Potency [3]: 23.5 µM (active)
Potency [4]: inactive
Potency [16]: inactive
Potency [9]: inactive

Cc1c2oc3c(C)ccc(C(=O)NC4C(=O)NC(C(C)C)C(=O)N5CCCC5C(=O)N(C)CC(=O)N(C)C(C(C)C)C(=O)OC4C)c3nc-2c(C(=O)NC2C(=O)NC(C(C)C)C(=O)N3CCCC3C(=O)N(C)CC(=O)N(C)C(C(C)C)C(=O)OC2C)c(N)c1=O (stereo unspecified) (I: TVP[Sar][NMeV] / II: TVP[Sar][NMeV]; ester I:1-I:C, II:1-II:C; linker I:N-II:N via Actinocin(9to1); configuration not given here)
Potency [2]: 0.001 µM (active)
Potency [13]: 0.001 µM (active)
Potency [3]: inactive
Potency [4]: 0.001 µM (active)
Potency [17]: 0.001 µM (active)
Potency [14]: 0.001 µM (active)
Potency [6]: 0.001 µM (active)
Potency [16]: 1.87 µM (active)
Potency [7]: 0.001 µM (active)
Potency [8]: 0.001 µM (active)
Potency [10]: inactive
Potency [11]: inactive
Potency [12]: 0.0147 µM (active)
